KDM5B inh = Primary screen for KDM5B Histone Demethylases FDH-coupled qHTS; 2.6% of 220,000 active; Lysine-specific demethylase 5B (Homo sapiens), Q9UGL1; KDM5B demethylase, FDH-coupled NADH fluorescence (FDH is formaldehyde dehydrogenase); AID 1347165, 2019; Potency, µM (titrated, usually from 57.7 µM), hits mostly inhibitors; active means well fitted inhibition curve with a large enough effect; further: 0% is about no effect; nearly all actives have a fitted effect of over 70% in size
Target sequence (Q9UGL1 whole entry, looked up): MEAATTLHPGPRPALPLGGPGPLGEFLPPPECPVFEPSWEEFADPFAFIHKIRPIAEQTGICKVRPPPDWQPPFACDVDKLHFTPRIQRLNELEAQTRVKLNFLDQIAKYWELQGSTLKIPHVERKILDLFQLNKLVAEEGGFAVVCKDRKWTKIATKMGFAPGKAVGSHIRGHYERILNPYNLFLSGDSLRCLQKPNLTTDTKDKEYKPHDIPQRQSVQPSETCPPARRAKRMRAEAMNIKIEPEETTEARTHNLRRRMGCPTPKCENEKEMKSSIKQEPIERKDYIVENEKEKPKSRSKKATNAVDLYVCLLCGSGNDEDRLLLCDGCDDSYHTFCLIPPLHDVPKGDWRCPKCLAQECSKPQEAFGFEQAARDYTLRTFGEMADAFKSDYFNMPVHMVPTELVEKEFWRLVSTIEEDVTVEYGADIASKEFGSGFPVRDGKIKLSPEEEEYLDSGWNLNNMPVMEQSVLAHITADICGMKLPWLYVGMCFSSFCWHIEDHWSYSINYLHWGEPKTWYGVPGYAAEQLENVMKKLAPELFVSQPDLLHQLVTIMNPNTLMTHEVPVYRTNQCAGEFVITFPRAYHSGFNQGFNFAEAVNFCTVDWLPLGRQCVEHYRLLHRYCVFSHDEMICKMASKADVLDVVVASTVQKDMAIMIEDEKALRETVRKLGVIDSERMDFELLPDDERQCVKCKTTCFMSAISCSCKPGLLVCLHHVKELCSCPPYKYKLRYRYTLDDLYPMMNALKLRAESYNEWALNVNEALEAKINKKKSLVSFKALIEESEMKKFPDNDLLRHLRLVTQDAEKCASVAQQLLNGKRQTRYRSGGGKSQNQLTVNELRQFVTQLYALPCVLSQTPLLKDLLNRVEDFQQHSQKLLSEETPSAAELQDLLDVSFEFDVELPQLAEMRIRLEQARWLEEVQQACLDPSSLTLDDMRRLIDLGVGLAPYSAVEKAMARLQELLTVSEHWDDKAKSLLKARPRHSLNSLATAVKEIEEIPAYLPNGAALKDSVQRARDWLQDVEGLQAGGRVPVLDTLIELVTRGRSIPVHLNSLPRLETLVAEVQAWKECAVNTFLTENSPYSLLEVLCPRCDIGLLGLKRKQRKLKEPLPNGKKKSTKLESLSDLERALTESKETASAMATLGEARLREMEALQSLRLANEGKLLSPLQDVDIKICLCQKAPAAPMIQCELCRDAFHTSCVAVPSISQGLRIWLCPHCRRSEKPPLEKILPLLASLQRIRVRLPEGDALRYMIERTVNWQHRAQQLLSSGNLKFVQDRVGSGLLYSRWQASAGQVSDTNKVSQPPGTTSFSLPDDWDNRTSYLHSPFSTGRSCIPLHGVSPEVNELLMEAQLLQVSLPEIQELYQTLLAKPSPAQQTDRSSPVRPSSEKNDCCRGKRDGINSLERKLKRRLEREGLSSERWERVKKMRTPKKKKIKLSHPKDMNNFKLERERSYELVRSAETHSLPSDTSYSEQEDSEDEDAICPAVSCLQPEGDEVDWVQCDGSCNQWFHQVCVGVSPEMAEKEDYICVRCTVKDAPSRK
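Coupled FDH/NAD⁺ fluorescence readout. KDM5BΔAP 200 nM final; compound titration, 10 min RT preincubation; substrate mix 12.5 µM H3K4me3, 25 µM 2-OG, 50 µM Fe(II), 100 µM ascorbate, 0.25 mM NAD⁺, 0.25 U/mL FDH; ΔRFU over 30 min.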
* = called active by the depositor; i = inactive. This excerpt belongs to a sample that is enriched for hits. Potency means the concentration at half of the fitted maximal effect.

SMILES	KDM5B inh
CCCN1C(=O)c2cc(C(=O)NCc3ccc4c(c3)OCO4)nn2CC1(C)C(=O)NC1CCCC1 (stereo not drawn)	i
CN(C)Cc1nnc(C2CC(NC(=O)c3cn(-c4ccccc4)nn3)C2)n1C (stereo not drawn)	i
Fc1cccc(-c2nnn3c2nc(NCc2ccc4c(c2)OCO4)c2ccccc23)c1	i
COCC1CN(C)CC12CCN(C(=O)Cc1cccc(F)c1)CC2 (stereo not drawn)	i
Cc1ccccc1-n1cc(-c2ccnc(NC3CCN(C)CC3)n2)cn1	28µM*
CCCCNc1nc(-c2ccncc2)nc2ccccc12	i
COc1ccccc1OCc1nc(C#N)c(N2CCN(C)CC2)o1	i
COc1ccc(CCNC(=O)c2c(C)noc2-c2cccc(F)c2)cc1	i
COc1ccc2[nH]c(=O)c(CN(C(=O)c3ccccc3Cl)c3ccccc3)cc2c1	i
COc1ccc(CNC(=O)C[C@@H]2C[C@@H](C(C)C)[C@H](CNC(C)=O)C=C2C)cc1	35µM*
COc1cccc(C(=O)N2CCCN(c3nc4ncccc4o3)CC2)c1	i
CCC(CNc1ccc2nnnn2n1)N1CCCC1 (stereo not drawn)	i
CSc1ccc(C2CC(=O)N(c3cccc(C(F)(F)F)c3)C3=C2C(=O)OC3)cc1 (stereo not drawn)	i
CC(C)Oc1ccc(CNC(=O)c2noc(-c3ccc[nH]c3=O)n2)cc1	i
COC(=O)c1ccccc1S(=O)(=O)N1CCC(C(=O)NCCc2ccccn2)CC1	i
Cc1ccc(S(=O)(=O)N2CCC(C(=O)N3CCC(CCc4ccc(O)cc4)CC3)CC2)c(C)c1	i
CCNC(=O)C1(CCO)CCN(Cc2ccccc2)C1 (stereo not drawn)	i
CN(C)C[C@@H]1CN(c2ccccn2)C[C@H]1NC(=O)CC1=CCCCC1	32µM*
O=C(CCc1ncc(-c2ccc(F)cc2)o1)NCCc1ccc(F)cc1	i
COc1ccc(-c2onc(C)c2C(=O)NCc2c(OC)cc(OC)cc2OC)cc1	i
Cc1ccccc1-c1[nH]nc2ncc(-c3cnn(C)c3)nc12	32µM*
COc1cccc(C(=O)N2[C@@H]3CC[C@H]2CC(NC(=O)c2cnc(C)cn2)C3)c1C (stereo partly drawn)	i
Cc1ccccc1[C@H]1C[C@@H](O)[C@@H](O)[C@@H]1NC(=O)C(C)C	i
O=C(Nc1cccc(S(=O)(=O)NC2=NCCC2)c1)C1(c2cccc(Cl)c2)CC1	i
FC(F)(F)c1cc(-c2cccs2)nc2c(-c3ccccc3)cnn12	i
SMILES	KDM5B inh
CO[C@H]1[C@H](NC(=O)c2c(F)cccc2Cl)c2ccccc2C12CCNCC2	i
COc1ccccc1CNC(=O)c1cc2c(N3CCSCC3)nc(C)cn2n1	7.1µM*
Cc1cc(-c2cc3c(cn2)CN(Cc2ccc4[nH]ccc4c2)CCN3)ccn1	i
Cc1ccsc1-c1[nH]nc2ncc(-c3ccccc3F)nc12	i
CCN1CCN(C(=O)c2ccc3c(c2)n(Cc2cccc(F)c2)c(=O)c2ccnn23)CC1	25µM*
O=C([C@@H]1C[C@H](F)CN1S(=O)(=O)Cc1ccccc1F)N1CCc2ccccc2C1	i
COCCN(C)C[C@@H]1CN(C(=O)c2ccc(-c3ccc(C)o3)cc2)C[C@@H]1CO	i
Cc1ccc(-n2nnnc2C(C)(C)N2CCOCC2)cc1	i
COc1ccccc1-c1cnc(NCc2ccccc2)c2c1CCO2	35µM*
COCCCN1C(=O)CC[C@H]2CN(C(=O)c3scnc3C)CC[C@H]21	i
O=C(O)C1CCc2nnc(C3CCCN(C(=O)c4ccccc4)C3)n21 (stereo not drawn)	i
Cc1cc(C(=O)NC2CC2)c2c(C3CCCN3)noc2n1 (stereo not drawn)	i
N#Cc1ccc(C(=O)N2CCC3(CC2)CN(c2ncccn2)CC3CO)cc1 (stereo not drawn)	22µM*
Cc1ccc(-c2nc(CNC(=O)[C@@H]3CCC[C@H](N)C3)[nH]c2-c2ccccn2)cc1	28µM*
COc1cccc(CC(=O)N2CCCn3nc(C)c(-c4cccnc4N4CCOCC4)c32)c1	i
CNC(=O)[C@H]1C[C@H](Oc2ccccc2)CN1C(=O)Nc1cccc(F)c1	i
CC(=O)Nc1ccc(NC(=O)C2CC(=O)N(c3n[nH]c4cccc(F)c34)C2)cc1 (stereo not drawn)	35µM*
CCN(CC)Cc1cnc2c(C(=O)N3CCCC(COC)C3)cnn2c1 (stereo not drawn)	i
COc1ccc(CNC(=O)CSc2nc3ccccc3nc2N2CCCC2)cc1	i
CN(C)Cc1ccc(O)cc1	i
Cc1cn2nc(C(=O)NCc3ccc(C(F)(F)F)cc3)cc2c(N2CCCC2)n1	28µM*
CC(C)CCNC(=O)c1cnc2n1CCN(Cc1c[nH]c3ccccc13)CC2	i
Cc1ncc2c(c1CNC(=O)COc1ccc(F)cc1)CCNC2	i
O=C(NCCO)c1cc2ccccc2[nH]1	i

High-throughput results (PubChem BioAssay)
